Some of the results follow. Values without a mark were called inactive. Active and inactive are the calls of the source.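 Rule for the calls: active = mean activation at 20 µM of at least 40%; inactive = the rest.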

For the experiment, the target named is Neurotensin receptor type 1 (Homo sapiens) (UniProt P30989). Put plainly: NTR1 agonists, single-dose retest, confirmation, imaging, U2OS cells, beta-arrestin-GFP, single concentration (AID 504550).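 Note: 0% = DMSO without peptide and 100% = 100 nM NTR1 peptide.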 Particulars: NTR1-U2OS beta-arrestin-GFP translocation imaging; at 20 µM; active compounds read high.
Neurotensin receptor type 1 (Homo sapiens), sequence (P30989 whole entry, looked up): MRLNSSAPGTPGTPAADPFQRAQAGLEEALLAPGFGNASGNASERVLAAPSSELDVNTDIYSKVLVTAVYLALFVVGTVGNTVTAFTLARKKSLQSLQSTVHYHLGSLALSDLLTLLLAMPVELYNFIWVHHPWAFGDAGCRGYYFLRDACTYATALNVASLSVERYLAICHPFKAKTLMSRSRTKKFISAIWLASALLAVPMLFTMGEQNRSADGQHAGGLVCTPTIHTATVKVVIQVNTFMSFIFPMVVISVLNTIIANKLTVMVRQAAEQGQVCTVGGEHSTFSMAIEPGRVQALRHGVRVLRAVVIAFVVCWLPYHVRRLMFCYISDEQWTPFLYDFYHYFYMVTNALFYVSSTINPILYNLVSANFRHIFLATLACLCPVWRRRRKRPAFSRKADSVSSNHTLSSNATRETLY
Consider `CN1/C(=C\C(=O)c2oc3ccccc3c2N)C(C)(C)c2ccccc21`, for which the activation was 15%.

With `CC(C)(C)OC(=O)N1CCC(NC(=O)c2[nH]cnc2C(=O)N[C@@H](Cc2ccccc2)C(=O)OCc2ccccc2)CC1`, the activation is 51.5% (active). In the case of `Cc1cccc(-c2nc(Nc3ccc(O)cc3)c3ccccc3n2)c1`, the activation was 31.3%. The figure for `CC(C)c1ccccc1OCC(O)CN(CC(O)COc1cccc2ccccc12)C(C)C` (stereo not given) is 15.3%; for `OC(CN=c1sc2ccccc2n1CC(O)COc1ccccc1)COc1ccccc1` (stereo not given) it is 18.2%; for `CCCCNc1c(-c2cccc(Sc3ccc(OC)cc3)c2)nc2ccccn12` it is 68.2% (active). The figure for `CC(C)Cn1c(N)c(C(=O)NCc2cccs2)c2nc3ccccc3nc21` is 21%. As to `COc1cccc(/C=N/Nc2cc(C)nc(-c3ccccc3O)n2)c1O`, the activation is 36.7%. The value for `O=C(N/N=C/c1ccc(OC(=O)c2ccccc2Cl)cc1)c1ccc(O)cc1` was 50.1% (active); that for `O=C(/C=C/c1ccc(Cl)c([N+](=O)[O-])c1)c1cccnc1` was 49.5% (active); that for `Cc1ccc(NC(=O)COc2coc(CN3CCc4ccccc4C3)cc2=O)cc1Cl` was -2.38%. Regarding `O=C(N/N=C/c1c(Cl)[nH]c2ccccc12)c1sc2ccccc2c1Cl`, the activation is 21.7%. The figure for `O=C(/C(=C/c1cccc(Cl)c1)c1nc2ccccc2[nH]1)c1ccccc1` is 62.5% (active); for `COc1ccc(C(C[N+](=O)[O-])n2nc(C)cc2C)cc1` (stereo not given) it is 52.4% (active). As for `CC(C)Oc1c(Br)cc(Br)cc1/C=N/NC(N)=S`, the activation was 26.4%. For the molecule `CCCCCCCCCCOC(=O)Cn1c(COc2cccc(OC)c2)[n+](C)c2ccccc21`, the activation is 71.8% (active). As for `O=c1oc2ccccc2cc1-c1csc(Nc2ccc(O)cc2)n1`, the activation is 10.5%.

For `Nc1nc(Nc2ccccc2F)nc(NC2CCCCC2)c1[N+](=O)[O-]`, the activation is 13.2%. For `CCOC(=O)CSC1=C(C#N)C(c2ccco2)C(C(=O)OCc2ccccc2)=C(C)N1` (stereo not given), the activation was 7.17%. For `Cc1cccc(-n2c(SCC(N)=O)nc3c(c2=O)C2(CCCCC2)Cc2ccccc2-3)c1`, the activation is 22.7%.
